PrPC TRFRET: inhibitors of human cell surface prion protein PrPC, primary screen, cell-based, TR-FRET; hit rate 0.43% among 370,000; TR-FRET read-out; AID 720596, 2013; inhibition, % at 13.8 µM; in the data active means inhibition above about 24%; further: 0% = median of the test wells and 100% = reference compound wells
Mtb FBA inh: Mtb FBA enzyme inhibitors, primary screen, biochemical, fluorescence, strain H37Rv. purified M. tuberculosis FBA, fluorescence read-out. hit rate 2.3% among 360,000. Fructose-bisphosphate aldolase (Mycobacterium tuberculosis (strain ATCC 25618 / H37Rv)), …. inhibition, % at 1 µM;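 further: 0% = vehicle and 100% = reference inhibitor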
Target sequence (P9WQA3 whole entry, looked up): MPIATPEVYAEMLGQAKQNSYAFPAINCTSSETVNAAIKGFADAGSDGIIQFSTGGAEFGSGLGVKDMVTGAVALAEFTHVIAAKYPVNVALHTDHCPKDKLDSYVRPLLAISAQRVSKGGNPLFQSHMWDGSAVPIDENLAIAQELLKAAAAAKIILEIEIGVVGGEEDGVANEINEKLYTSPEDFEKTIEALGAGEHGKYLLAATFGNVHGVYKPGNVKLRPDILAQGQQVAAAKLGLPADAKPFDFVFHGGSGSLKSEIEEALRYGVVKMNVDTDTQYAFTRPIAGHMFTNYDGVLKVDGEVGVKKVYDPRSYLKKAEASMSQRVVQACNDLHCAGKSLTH
BJeLR viability: MLPCN primary cell-based screen for lethality selective to Ras in HRASV12 cells | BJeLR (HRASV12) viability, CellTiter-Glo ATP luminescence, 48 h | inhibition, % (concentration not given with the values) | hit rate 0.17% among 300,000; in the data active means inhibition above about 50%
GDH-TPI counter-1: GDH-TPI coupling enzyme inhibitors, primary screen, artefact control for M. tuberculosis FBA inhibitor project, biochemical, absorbance, full deck; GDH-TPI coupled enzyme counterscreen, NADH absorbance; hit rate 1.2% among 360,000; inhibition, % at 4.8 µM; in the data active means inhibition above about 30%;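 further: 0% = DMSO wells and 100% = wells lacking the enzyme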
RecA intein inh: Mtb RecA intein splicing inhibitors, primary screen, biochemical, fluorescence, HTS | AID 2221, 2009 | cell-free RecA intein splicing | inhibition, % (test concentration not listed) | hit rate 0.75% among 290,000 | Protein RecA (Mycobacterium tuberculosis (strain ATCC 25618 / H37Rv)), P9WHJ3; in the data active means inhibition above about 30%;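 further: 0% = vehicle wells and 100% = reference inhibitor control wells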
Mtb FBA confirm: M. tuberculosis aldolase blockers, biochemical, fluorescence, strain H37Rv, confirmation. hit rate 78% among 5,600. AID 651616, 2012. purified M. tuberculosis FBA, fluorescence read-out. inhibition, % at 1 µM. shares compounds with Mtb FBA inh;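 further: 0% = vehicle wells and 100% = reference inhibitor wells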
GDH-TPI counter-2: GDH-TPI coupling enzyme inhibitors, artefact control for M. tuberculosis FBA inhibitor project, biochemical, fluorescence, high throughput; inhibition, % at 1 µM; hit rate 81% among 5,600; GDH-TPI coupled enzyme counterscreen; shares compounds with Mtb FBA inh; in the data active means inhibition above about 10%
* hit, by the source's call; i = inactive; x = no result shown; + = active, no number. Compounds with a hit are over-represented: about 4.2% of the library has one in this group of screens. Unless noted, no stated cut-off is given here; in the data, active means inhibition above about 27%; inactive means the rest.

SMILES	PrPC TRFRET	Mtb FBA inh	BJeLR viability	GDH-TPI counter-1	RecA intein inh	Mtb FBA confirm	GDH-TPI counter-2
C=CCN1C(=O)[C@H](CC(=O)NCc2ccc(OC)c(OC)c2)[C@@]2(C(=O)OCC)CCCC=C12	-4.7	x	x	x	x	x	x
CCS(=O)(=O)Nc1ccc(C2=NN(S(C)(=O)=O)C(c3cccs3)C2)cc1 (stereo unspecified)	-0.8	93.2*	-18.8	0.0	-1.4	56.9*	44.6*
O=C(Nc1nccs1)c1ccccc1N=Cc1ccccc1	-0.1	87.5*	4.2	11.3	-6.7	-1.7	3.5
COC(=O)c1ccc(C(=O)OC)c(NC(=S)N2CCN(C(=O)C3CCCO3)CC2)c1 (stereo unspecified)	2.8	28.2*	-10.9	-4.2	x	113.0*	89.2*
CC(=O)COc1cc(C)cc2oc(=O)c(C)c(C)c12	-6.7	37.9*	8.8	15.2	-1.1	+	+
Cc1cccc(Oc2nc3ccccn3c(=O)c2/C=C(\C#N)C(=O)NC2CCS(=O)(=O)C2)c1C (stereo unspecified)	2.0	50.8*	5.2	7.8	-23.9	106.6*	79.7*
CCC(C(=O)Nc1c(C)cccc1C)n1c(-c2ccc(-c3ccccc3)cc2)nc2ccccc21 (stereo unspecified)	5.9	x	x	x	x	x	x
COc1ccc(COc2cccnc2N)cc1	4.2	0.9	-3.8	12.2	x	x	x
COc1ccc(NC2c3ccccc3C(=O)N2c2cccnc2)cc1 (stereo unspecified)	8.4	-7.0	0.3	9.9	0.8	x	x
O=C(Cc1cccc2ccccc12)Nc1ccc(Br)cc1C(=O)O	-5.5	-0.1	10.8	15.4	-2.4	x	x
C[C@@H]1CN([C@H](C)CO)C(=O)c2c(c3ccccc3n2C)-c2ccccc2CO[C@@H]1CN(C)C(=O)CCN(C)C	0.7	x	x	x	x	x	x
OCCNc1c2ccccc2nc2ccccc12	-7.6	60.3*	-4.5	-3.9	-62.1	61.6*	34.5*
CCOC(=O)C1(Cc2ccccc2C)CCCN(C(=O)CN2CCCCC2=O)C1 (stereo unspecified)	-0.4	0.7	-3.0	2.6	0.6	x	x
Cc1cccc(NC(=O)C2CCCN2S(=O)(=O)c2cccc3cccnc23)c1C (stereo unspecified)	2.4	x	x	x	x	x	x
O=C(O)/C(=C/c1ccco1)NC(=O)c1ccccc1	-1.4	-1.9	-8.8	14.8	-1.4	x	x
CCOc1cc(-c2nc3c(C)cccn3c2NCC2CCCO2)ccc1O (stereo unspecified)	-5.2	83.9*	0.7	19.1	-65.5	130.8*	108.1*
CCc1ccccc1NC(=O)CNC(=O)c1cc(C2CC2)nc2c1cnn2C(C)C	-4.2	37.3*	x	4.8	x	+	+
CN(C)c1ccc(C=NNC(=S)Nc2ccc(F)cc2)cc1	6.8	31.6*	x	40.8*	x	2.5	1.8
CCCCNc1c(-c2cccc(-c3ccc(OC)cc3)c2)nc2cc(C)ccn12	17.7	29.0*	x	10.0	x	65.8*	57.5*
CN(C(=O)COC(=O)c1ccccc1NCCO)C1CCS(=O)(=O)C1 (stereo unspecified)	-3.6	103.3*	-8.8	3.2	-9.5	124.0*	92.6*
Cc1ccc(S(=O)(=O)N2CCCc3nc(-c4ccccc4)ccc32)cc1	7.6	x	x	x	x	x	x
CC(C)Oc1ccc(-c2csc(N3CCC(C(N)=O)CC3)n2)cc1	-7.2	x	x	x	x	x	x
Cc1cc(OCC(=O)N2CCC(C(N)=O)CC2)c2c(C)c(C)c(=O)oc2c1	x	7.3	4.8	-6.9	10.9	x	x
Cc1ccn2c(NC3CCCCC3)c(-c3cccc(-c4cccc(Cl)c4)c3)nc2c1	1.3	32.9*	-6.0	15.6	21.4	112.9*	101.3*
O=C1c2ccccc2NC(c2ccc(F)cc2)N1Cc1ccccc1 (stereo unspecified)	4.5	56.5*	0.6	7.1	0.5	79.1*	54.9*
SMILES	PrPC TRFRET	Mtb FBA inh	BJeLR viability	GDH-TPI counter-1	RecA intein inh	Mtb FBA confirm	GDH-TPI counter-2
COc1ccc(N2C(=O)c3ccccc3NC23CCCCC3)cc1	5.7	36.6*	4.2	-2.4	2.7	110.8*	108.8*
CCOC(=O)C1CCCN(C(=O)c2ccc3nc(-c4ccccc4)c(-c4ccccc4)nc3c2)C1 (stereo unspecified)	-9.8	36.2*	5.7	29.3	11.8	4.3	5.6
COc1ccc2c(c1)CCCN2C(=O)C1CCCN(S(=O)(=O)c2ccc(C)c(C)c2)C1 (stereo unspecified)	8.6	x	x	x	x	x	x
CC(=O)Nc1ccc2c(CSc3nnc(N)s3)cc(=O)oc2c1	-9.4	27.0*	12.2	41.8*	0.0	78.2*	67.2*
COCc1cc(C)nc(N/N=C/c2ccc(-c3ccc(C(=O)O)c(Cl)c3)o2)c1C#N	x	x	-0.6	x	-0.7	x	x
Cc1c(C)c2c(OCC(=O)NCc3cccnc3)cc3c(c2oc1=O)CCC(C)(C)O3	-5.1	56.6*	-3.3	21.6	-2.9	69.0*	52.3*
CCn1cnc2c(oc3ccccc32)c1=O	3.1	44.3*	-17.2	1.3	1.4	176.6*	127.4*
Cc1nn(-c2ccccc2)c2sc(C(=O)NC3CCCC3)cc12	1.6	x	x	x	x	x	x
COc1ccc2c(c1C(=O)/C=C/c1ccccc1)OC(C)(C)C=C2	11.8	x	x	x	x	x	x
CCCCCCCCN1C(=O)[C@@H](CC(=O)N2CCN(C(=O)OCC)CC2)C[C@@]2(C(=O)OC)C1=C[C@H](C(C)(C)C)O[C@@H]2C	-7.2	x	x	x	x	x	x
CN(C)C(=O)COc1ccc2c3c(c(=O)oc2c1)CCCC3	-7.4	61.5*	-3.2	14.7	0.4	107.3*	83.5*
Cc1cc(C)cc(NC(=O)N2CCC(c3nc4ccc(Cl)cc4[nH]3)CC2)c1	4.7	x	x	x	x	x	x
N#Cc1ccc(-c2ccc(OCC(O)CN3CCOCC3)cc2)cc1 (stereo unspecified)	11.0	40.1*	2.7	-5.2	2.2	4.1	-0.8
O=C(CCc1ccccc1)N[C@H]1[C@@H](OC(=O)c2cccnc2)CCC[C@]12C(=O)N(Cc1ccccc1)c1ccccc12	-7.8	x	x	x	x	x	x
O=C(Nc1cccc(C(F)(F)F)c1)O[C@@H]1CC[C@@]23CCCN2C(=O)CCC[C@H]3C1	-0.6	x	x	x	x	x	x
COc1ccc(C2C(C(=O)Nc3ccc(C)c(C)c3)CCC(=O)N2c2ccc(OC)cc2)cc1 (stereo unspecified)	-3.4	x	x	x	x	x	x
CCOC(=O)c1sc2nc(N3CCOCC3)c3c(c2c1N)CC(C)(C)N(C)C3	-7.4	58.9*	4.9	11.2	-15.5	6.2	4.9
CC(=O)N/N=C/c1c(C)[nH]n(-c2ccccc2)c1=O	7.1	-1.2	-1.5	3.3	x	x	x
C[C@H](CO)N1C[C@H](C)[C@@H](CN(C)C(=O)NC2CCCCC2)Oc2ccc(NC(=O)CCC(F)(F)F)cc2C1=O	-3.5	75.8*	x	-1.3	x	1.9	-0.1
CC(C)c1ccccc1NC(=O)[C@@H]1CCCN1S(=O)(=O)c1cccc2cccnc12	10.5	x	x	x	x	x	x
CCC(C)(C)C(=O)Nc1ncc(S(=O)(=O)c2ccc([N+](=O)[O-])cc2)s1	-13.3	75.8*	10.5	-3.5	-0.2	3.5	-1.1
N#Cc1nn(-c2ccccc2)nc1N1CCCCC1	5.2	38.3*	2.9	11.7	10.3	129.4*	106.0*
COC(=O)CCCN1C(=O)c2cccc3cccc(c23)C1=O	-31.9	35.3*	-16.9	6.6	2.0	128.8*	111.0*

Screens (PubChem)
